Data on five molecules can be found in PubChem BioAssay.

A short description of assay [1]: binders of probe aFSTL3 on microarray, primary screen, stem cell growth factor project, biochemical, small-molecule microarray, fluorescence 635/667 (AID 1064).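 Further: measures binding of the biotinylated anti-FSTL3 antibody to printed compounds.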 The note with it: higher = more signal.
Assay [2] can be described thus: binders from COS7 lysate, DM2A8 probe, primary screen, torsin A project, cell lysate, small-molecule microarray, fluorescence 635/667 (AID 1065). The note with it: higher = more signal, COS7 lysate expressing mutant human TOR1A.
Assay [3] in a line: binders of probe aFGF2 on microarray, primary screen, stem cell growth factor project, biochemical, small-molecule microarray, fluorescence 635/667 (AID 1067).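 Further: measures binding of biotinylated aFGF2 protein to printed compounds on slides; z-score merges feature fluorescence and signal-to-noise across triplicate slides.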 The note with it: higher = more signal.
Assay [4] can be described thus: binders of probe aFGF10 on microarray, primary screen, stem cell growth factor project, biochemical, small-molecule microarray, fluorescence 635/667 (AID 1071).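 Further: score merges 667 nm spot intensity and signal to noise from triplicate slides.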 The note with it: higher = more signal.
For assay [5], the target named is Neurogenic locus notch homolog protein 2 (Homo sapiens) (UniProt Q04721). The experiment in a line: Notch2 binders on small-molecule microarrays, primary screen, biochemical, small-molecule microarray, 635 nm fluorescence, stem cell growth factors (AID 1073). Particulars: Notch2 binding, higher = more signal.
In assay [6] the target is Pro-neuregulin-1, membrane-bound isoform (Homo sapiens) (UniProt Q02297). Put plainly: NRG1 binders on small-molecule microarrays, primary screen, psychiatric disease protein project, biochemical, small-molecule microarray, fluorescence 635/667 (AID 1075).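 Further: score combines 667 nm spot fluorescence with signal to noise.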 Particulars: NRG1 binding, 635 nm fluorescence, higher = more signal.
Chain of Pro-neuregulin-1, membrane-bound isoform (Homo sapiens) (Q02297 whole entry, looked up, the tested form may be a part, canonical isoform): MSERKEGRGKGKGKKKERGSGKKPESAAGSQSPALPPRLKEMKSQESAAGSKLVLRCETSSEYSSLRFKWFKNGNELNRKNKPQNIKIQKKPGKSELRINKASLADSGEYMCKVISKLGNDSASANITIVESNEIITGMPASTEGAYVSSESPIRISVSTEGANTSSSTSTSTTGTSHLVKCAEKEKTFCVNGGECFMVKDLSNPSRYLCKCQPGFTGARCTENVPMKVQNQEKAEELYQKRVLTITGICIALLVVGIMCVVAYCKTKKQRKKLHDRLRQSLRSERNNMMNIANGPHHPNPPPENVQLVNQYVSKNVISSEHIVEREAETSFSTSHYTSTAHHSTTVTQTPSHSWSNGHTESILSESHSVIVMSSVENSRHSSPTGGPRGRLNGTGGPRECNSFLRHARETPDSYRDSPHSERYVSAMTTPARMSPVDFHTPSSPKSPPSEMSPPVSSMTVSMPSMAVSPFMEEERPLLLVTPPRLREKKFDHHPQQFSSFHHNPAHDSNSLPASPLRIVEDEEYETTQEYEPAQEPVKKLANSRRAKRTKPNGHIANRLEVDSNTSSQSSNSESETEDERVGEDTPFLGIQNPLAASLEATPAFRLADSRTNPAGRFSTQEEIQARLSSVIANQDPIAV
Assay [7] concerns Neuregulin-1 EGF-like domain. The experiment in a line: binders of neuregulin-1 EGF-like domain, primary screen, biochemical, small-molecule microarray, 635 nm fluorescence (AID 1081).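 Further: binding of the protein to compounds printed on small-molecule microarray slides.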 Particulars: small-molecule microarray binding, higher = more signal.
The nature of assay [8]: FRG1 promoter luciferase signal modulators, primary screen, FRG1 inhibition for FSHD, cell-based, C2C12 myotubes, firefly/Renilla luciferase, luminescence (AID 1084). Particulars: higher = more signal, called active from +8 up or from −8 down.
The nature of assay [9]: binders of probe aFST on microarray, primary screen, stem cell growth factor project, biochemical, small-molecule microarray, fluorescence 635/667 (AID 1086).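 Further: score merges 667 nm fluorescence with signal-to-noise of each printed compound spot.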 Particulars: higher = more signal.
Assay [10] is described as follows: binders of probe aHhip on microarray, primary screen, stem cell growth factor project, biochemical, small-molecule microarray, fluorescence 635/667 (AID 1087).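 Further: score merges spot fluorescence at 667nm with spot signal to noise ratio.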 The note with it: higher = more signal.
Assay [11] deals with PRMT1 (protein arginine N-methyltransferase 1). Put plainly: PRMT1 binders on small-molecule microarrays, primary screen, biochemical, small-molecule microarray, 635 nm fluorescence (AID 1088).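 Further: binding of Prmt1 protein to compounds spotted on small-molecule microarray slides.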 The note with it: small-molecule microarray binding, higher = more signal.
A short description of assay [12]: yeast growth modulation, basal conditions, primary screen, YJM789 clinical isolate, OD600, 24 h (AID 1089).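 Further: growth of clinical yeast isolate S. cerevisiae YJM 789 seeded 1000 cells per well; test concentration not given here.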 Particulars: S. cerevisiae YJM789 growth, higher = more signal, called active from +8 up or from −8 down.
The nature of assay [13]: fission yeast growth modulation, primary screen, strain 972, OD600, 24 h, no modulator (AID 1090).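 Further: basal condition with compound alone and no growth modifier present; test concentration not given here.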 The note with it: S. pombe 972 growth, higher = more signal, called active from +8 up or from −8 down.
Assay [14] can be described thus: S. cerevisiae growth modulation with rapamycin, primary screen, strain BY4716, OD600, 96 h (AID 1091). Further: test concentration not given here. Particulars: higher = more signal, called active from +8 up or from −8 down.
Assay [15] deals with Torsin-1A-interacting protein 2 (Homo sapiens) (UniProt Q8NFQ8). The experiment in a line: LULL1 binders on small-molecule microarray, primary screen, cell lysate, human LULL1 lysate, 635/667 nm fluorescence (AID 1092).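 Further: probe is lysate of COS7 cells overexpressing human LULL1; score merges per-feature 667 nm fluorescence with signal-to-noise.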 Particulars: hLULL1 lysate binding, 635 nm fluorescence, higher = more signal.
Chain of Torsin-1A-interacting protein 2 (Homo sapiens) (Q8NFQ8 whole entry, looked up): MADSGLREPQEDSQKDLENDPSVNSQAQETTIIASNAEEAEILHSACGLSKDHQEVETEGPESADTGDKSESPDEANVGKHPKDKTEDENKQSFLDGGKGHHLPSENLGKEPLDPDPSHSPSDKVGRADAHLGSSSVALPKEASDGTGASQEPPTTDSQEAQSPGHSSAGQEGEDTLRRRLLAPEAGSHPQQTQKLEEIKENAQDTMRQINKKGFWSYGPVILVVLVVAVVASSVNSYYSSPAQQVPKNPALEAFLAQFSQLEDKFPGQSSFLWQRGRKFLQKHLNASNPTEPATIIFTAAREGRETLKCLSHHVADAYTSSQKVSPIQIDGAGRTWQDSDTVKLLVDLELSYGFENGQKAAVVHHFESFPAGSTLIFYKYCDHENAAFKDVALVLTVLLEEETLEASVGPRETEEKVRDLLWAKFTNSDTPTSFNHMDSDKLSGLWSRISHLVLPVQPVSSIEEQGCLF
Assay [16] can be described thus: E. coli growth modulation, two-sided OD650, primary screen, E. coli filamentation project, strain DRC41, 24 h (AID 1093).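 Further: MC1000 strain lacking acrAB efflux and sulA so SOS filamentation is blocked; test concentration not given here.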 The note with it: OD650, 24 h, higher = more signal, called active from +8 up or from −8 down.
Assay [17] is described as follows: small-molecule microarray binders of probe aLefty2, primary screen, biochemical, biotinylated probe, 635/667 nm fluorescence (AID 1094).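 Further: score merges spot fluorescence near 667 nm with spot signal-to-noise ratio.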 Particulars: higher = more signal.
In assay [18] the test system is Noggin (protein binding on small-molecule microarray). The experiment in a line: Noggin binders on small-molecule microarray, primary screen, biochemical, 635/667 nm fluorescence (AID 1095).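 Further: score merges 667 nm feature fluorescence with signal to noise over triplicate slides.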 The note with it: 635 nm fluorescence, higher = more signal.
Assay [19] has as its target Neurogenic locus notch homolog protein 3 (Homo sapiens) (UniProt Q9UM47). The experiment in a line: NOTCH3 binders on small-molecule microarray, primary screen, biochemical, 635/667 nm fluorescence (AID 1096). The note with it: NOTCH3 binding, 635 nm fluorescence, higher = more signal.
Assay [20] in a line: small-molecule microarray binders of probe aEGFR, primary screen, biochemical, biotinylated probe, 635/667 nm fluorescence (AID 1097).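 Further: probe is a biotinylated anti-EGFR antibody binding compounds printed on slides; score combines fluorescence near 667 nm and signal to noise of each spot.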 The note with it: higher = more signal.

The source made the active and inactive calls.

Chain of Neurogenic locus notch homolog protein 3 (Homo sapiens) (Q9UM47 whole entry, looked up): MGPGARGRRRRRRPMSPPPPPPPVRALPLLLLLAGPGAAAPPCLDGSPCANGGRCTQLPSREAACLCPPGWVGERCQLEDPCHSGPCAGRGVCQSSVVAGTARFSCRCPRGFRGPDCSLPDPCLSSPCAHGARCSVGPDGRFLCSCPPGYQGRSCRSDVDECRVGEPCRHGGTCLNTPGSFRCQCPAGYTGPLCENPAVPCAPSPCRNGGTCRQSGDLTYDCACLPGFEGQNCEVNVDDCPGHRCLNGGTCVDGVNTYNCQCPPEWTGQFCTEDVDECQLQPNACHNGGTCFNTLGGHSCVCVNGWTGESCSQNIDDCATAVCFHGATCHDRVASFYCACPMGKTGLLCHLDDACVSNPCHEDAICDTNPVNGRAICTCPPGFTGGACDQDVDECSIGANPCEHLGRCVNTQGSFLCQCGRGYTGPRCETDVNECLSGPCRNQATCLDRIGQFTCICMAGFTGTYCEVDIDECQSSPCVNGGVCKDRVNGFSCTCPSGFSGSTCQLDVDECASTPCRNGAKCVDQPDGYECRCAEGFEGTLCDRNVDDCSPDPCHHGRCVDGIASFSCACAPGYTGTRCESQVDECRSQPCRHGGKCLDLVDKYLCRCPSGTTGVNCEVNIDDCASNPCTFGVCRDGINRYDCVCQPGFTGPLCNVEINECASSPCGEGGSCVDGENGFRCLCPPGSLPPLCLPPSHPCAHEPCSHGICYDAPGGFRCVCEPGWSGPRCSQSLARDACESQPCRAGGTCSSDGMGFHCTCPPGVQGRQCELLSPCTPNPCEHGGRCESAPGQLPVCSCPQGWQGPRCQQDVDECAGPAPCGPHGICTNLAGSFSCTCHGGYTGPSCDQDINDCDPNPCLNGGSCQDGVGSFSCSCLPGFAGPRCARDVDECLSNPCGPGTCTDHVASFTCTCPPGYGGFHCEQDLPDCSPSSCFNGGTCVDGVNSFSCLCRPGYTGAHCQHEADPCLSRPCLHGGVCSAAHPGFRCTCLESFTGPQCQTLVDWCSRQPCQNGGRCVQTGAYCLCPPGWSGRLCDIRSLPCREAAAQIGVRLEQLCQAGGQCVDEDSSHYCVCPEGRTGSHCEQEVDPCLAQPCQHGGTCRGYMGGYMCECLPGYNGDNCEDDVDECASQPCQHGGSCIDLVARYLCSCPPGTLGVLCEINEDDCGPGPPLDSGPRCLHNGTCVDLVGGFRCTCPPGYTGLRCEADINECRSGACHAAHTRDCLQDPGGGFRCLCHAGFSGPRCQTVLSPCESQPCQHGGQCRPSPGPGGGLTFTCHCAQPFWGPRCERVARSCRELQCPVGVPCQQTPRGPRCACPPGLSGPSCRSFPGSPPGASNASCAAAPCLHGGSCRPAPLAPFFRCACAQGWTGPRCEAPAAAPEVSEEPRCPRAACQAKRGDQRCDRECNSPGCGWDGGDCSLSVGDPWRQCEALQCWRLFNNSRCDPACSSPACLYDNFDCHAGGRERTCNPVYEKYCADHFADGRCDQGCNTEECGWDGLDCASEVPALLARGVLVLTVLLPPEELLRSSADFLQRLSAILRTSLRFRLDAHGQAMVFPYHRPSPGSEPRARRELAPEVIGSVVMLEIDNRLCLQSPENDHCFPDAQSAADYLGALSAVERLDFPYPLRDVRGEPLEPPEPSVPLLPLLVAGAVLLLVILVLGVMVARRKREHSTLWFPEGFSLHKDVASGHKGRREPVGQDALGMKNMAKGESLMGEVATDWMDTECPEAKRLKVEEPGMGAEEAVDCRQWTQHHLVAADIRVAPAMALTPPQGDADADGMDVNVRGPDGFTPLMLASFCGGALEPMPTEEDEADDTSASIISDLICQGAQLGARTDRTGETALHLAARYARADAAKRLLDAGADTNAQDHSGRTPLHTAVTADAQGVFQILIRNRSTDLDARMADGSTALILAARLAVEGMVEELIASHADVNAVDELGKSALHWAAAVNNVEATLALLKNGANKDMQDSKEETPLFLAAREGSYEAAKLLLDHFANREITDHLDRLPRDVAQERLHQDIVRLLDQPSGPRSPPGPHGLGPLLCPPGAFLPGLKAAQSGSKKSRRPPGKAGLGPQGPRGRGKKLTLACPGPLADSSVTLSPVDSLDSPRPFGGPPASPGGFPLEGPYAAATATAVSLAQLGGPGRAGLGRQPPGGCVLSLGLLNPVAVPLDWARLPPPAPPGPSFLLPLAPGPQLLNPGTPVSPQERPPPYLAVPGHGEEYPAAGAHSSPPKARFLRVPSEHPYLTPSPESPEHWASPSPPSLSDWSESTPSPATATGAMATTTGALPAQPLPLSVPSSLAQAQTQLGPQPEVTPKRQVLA

In the case of `Cc1ccc(S[C@]2(C(=O)NCc3ccccc3)CC(=O)N(C3CCCCC3)[C@@H]2c2ccc(CO)cc2I)cc1`, the composite z-score is 1.27 in assay [1]; -0.0582 in [2]; 0.11 in assay [3]; 0.339 in assay [4]; 0.553 in [5]; 1.17 in assay [6]. The composite z-score in [7] is 1.19; in [9], 0.455; in assay [10] it was -0.132; in [11], 1.15; in assay [15] it was 2.72; in assay [17] it was -0.0948. Also, the composite z-score in assay [18] is 0.147; in [19], 0.237; in assay [20], -0.139. In addition, the z-score in assay [8] is -2.84 (inactive); in [12] it was -0.727 (inactive); in assay [13], -0.462 (inactive); in assay [14], 0.861 (inactive); in [16] it was -0.455 (inactive).

Turning to `COC(=O)[C@@]1(Cc2ccc(OC)cc2)[C@H]2c3cc(C(=O)N4CCCC4)n(CCO)c3C[C@H]2CN1C(=O)c1ccccc1`, the composite z-score was 0.0734 in assay [1]; -0.562 in assay [2]; 0.418 in [3]; 1.18 in assay [4]; 1.55 in [5]; 1.77 in assay [6]. For the same molecule, the composite z-score in assay [7] was 0.764; in assay [9], 0.691; in assay [10], 0.34; in assay [11], 0.738; in [15], 4.02; in assay [17] it was 0.159. Further, the composite z-score in [18] is -0.0367; in assay [19] it was 0.552; in assay [20], 0.212. Further, the z-score in [8] was 1.45 (inactive); in assay [12], 0.663 (inactive); in [13], 0.544 (inactive); in assay [14] it was -0.289 (inactive); in [16] it was -1.41 (inactive).

With `COCC(=C=CC[C@H](O)c1ccc(OCCO)cc1)CCO`, the composite z-score in assay [1] is -0.144; in [2], 1.12; in assay [3], -0.161; in [4] it was 0.592; in [5], 0.124; in [6] it was 1.64. Besides, the composite z-score in [7] is 1.42; in [9] it was 0.0418; in assay [10], -0.0618; in assay [11] it was 1.18; in assay [15] it was 2.42; in assay [17], 0.106. Moreover, the composite z-score came to 1.21 in [18], 0.227 in assay [19] and 0.0882 in [20]. Further, the z-score in assay [8] is 0.461 (inactive); in assay [12] it was 0.028 (inactive); in assay [13] it was -0.406 (inactive); in assay [14], -0.274 (inactive); in assay [16] it was 0.399 (inactive).

Consider `O=C(c1ccccc1)N1C(=O)[C@]2(Cc3ccccc31)N=C(c1ccc(OCCCO)cc1)O[C@@H]2c1ccccc1`, for which the composite z-score was -0.203 in assay [1]; -0.0033 in [2]; -0.061 in [3]; 0.821 in assay [4]; 0.562 in assay [5]; 1.61 in assay [6]. In addition, the composite z-score in [7] was 1.3; in assay [9], 0.313; in assay [10] it was 0.252; in assay [11], 1.54; in assay [15] it was 3.25; in [17], -0.0059. The composite z-score in [18] was 1.12; in assay [19], 1.07; in assay [20], -0.157. In addition, the z-score in [8] is -1.76 (inactive); in assay [12] it was 0.525 (inactive); in assay [13] it was 0.171 (inactive); in assay [14], 3.7 (inactive); in assay [16], 0.0249 (inactive).

For `CC(C)(C)OC(=O)COc1cccc(C(=O)CCN2CCOCC2)c1`, the composite z-score in [1] was 1.39; in assay [2], 0.262; in assay [3], -0.0741; in assay [4], -0.459; in assay [5], -0.742; in assay [6], 0.359. Moreover, the composite z-score was 0.187 in [7]; 0.482 in [9]; -0.243 in assay [10]; 1.34 in assay [11]; 0.557 in assay [15]; -0.126 in assay [17]. The composite z-score in assay [18] was -0.0786; in assay [19], -0.529; in assay [20], -0.0815. In addition, the z-score in [8] was 1.57 (inactive); in assay [12], -0.728 (inactive); in [13] it was -19.8 (active); in assay [14], -2.13 (inactive); in assay [16], 0.328 (inactive).
